Hits are enriched below; roughly 21% of the tested compounds scored in any of these assays.
HCV inhibitor – qHTS Assay for Inhibitors of Hepatitis C Virus (HCV); Huh7.5.1 HCVcc-Cre infection, luciferase reporter, 44 h; Potency, µM (titrated, usually from 41.8 µM), hits mostly inhibitors; 340,000 tested, 3.4% active
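Cells (1,000/well) were plated 4 h before compound, then infected with HCVcc-Cre virus (~0.5 moi). After 44 h further culture, infection was read as luciferase luminescence following a 15 min substrate incubation at room temperature.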
Pf growth 96h – Primary qHTS for delayed death inhibitors of the malarial parasite plastid, 96 hour incubation; P. falciparum luciferase reporter growth, 96 h; Potency, µM (doses to about 28.7 µM), hits mostly inhibitors; 320,000 tested, 6.9% active; AID 504834, 2011
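Erythrocytes infected with luciferase-expressing P. falciparum were dispensed at 2% hematocrit and 0.05% parasitemia (final), then incubated with compounds 96 hours at 37 C in 5% CO2. Luminescence after detection reagent addition reported growth.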
Pf growth 48h – Primary qHTS for delayed death inhibitors of the malarial parasite plastid, 48 hour incubation; 310,000 tested, 5.9% active; P. falciparum luciferase growth in erythrocytes, 48 h; Potency, µM (highest dose often 28.7 µM), most hits filed as inhibitors
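Read-out is firefly luciferase luminescence from an integrated reporter in P. falciparum, so falling signal marks reduced parasite growth. Infected erythrocytes were at 2% hematocrit and 0.1% parasitemia (final) in Albumax-supplemented RPMI 1640.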
Shiga inhibitor – A qHTS for Small Molecule Inhibitors of Shiga Toxin. Vero cells, Shiga toxin protein synthesis inhibition reporter. inhibition, % at 38.7 µM. 290,000 tested, 9.2% active. AID 2315, 2010; in the data active = inhibition mostly above about 28%, no sharp cut-off; inactive = mostly below about 43%
AMA1 RON2 block – qHTS for Inhibitors of AMA1-RON; Towards Development of Antimalarial Drug Lead: Primary Screen | Plasmodium falciparum AMA1 (3D7) - RON2 peptide interaction | AlphaScreen AMA1-biotinylated RON2 peptide binding | 360,000 tested, 0.2% active | Potency, µM (top dose mostly 58.2 µM), actives largely listed as inhibitors; also: nearly all actives have a fitted effect of over 45% in size
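AMA1 (3D7) with his tag at 25 nM final met compounds first, then biotinylated RON2 peptide at 25 nM; detection used donor plus acceptor beads, 10 µg/mL apiece, read by AlphaScreen after 30 min at room temperature.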
CHX counter – Cycloheximide Counterscreen for Small Molecule Inhibitors of Shiga Toxin; cell reporter, cycloheximide protein synthesis inhibition counterscreen; max response, %; 300,000 tested, 12% active; in the data active = max response mostly above about 13%, no sharp cut-off; inactive = mostly below about 14%; also: read at 38.3 µM for the half of the compounds with a filed dose
Hits are given with their value; - = inactive; ? = inconclusive; . = no result given; ! = a repeat was not active; [ ] = remark or other dose. Unless noted, calls follow the shape of the dose curve; as a rule, active = well fitted curve in the direction sought with a large enough effect; inconclusive = small, poorly fitted or top-dose-only effect, or another doubt; inactive = no such curve, though single readings can be large; an effect the other way counts as inactive or inconclusive.

SMILES | HCV inhibitor | Pf growth 96h | Pf growth 48h | Shiga inhibitor | AMA1 RON2 block | CHX counter
COc1cc(NC(=O)Cc2ccccc2)ccc1NC(=O)c1ccco1 | ? | ? | - | - | - | -
Oc1ccc(F)c2cccnc12 | ? | 15µM | ? | - | - | -
CC1(C)C(=O)N(c2ccccc2Cl)C(=O)c2ccccc21 | - | - | - | - | - | -
COc1ccc(C=O)cc1COc1ccccc1F | - | 8.3µM | - | - | - | -
NC(N)=N/N=C/c1ccc(N(c2ccccc2)c2ccccc2)cc1 | ? | 2.1µM | 2.3µM | - | - | -
CCCCCCSc1nnc2[nH]c(=O)cc(N)n12 | - | 5.2µM | ? | - | - | -
O=C(Nc1ccccc1F)C1COc2ccccc2O1 (configuration not stated) | - | ? | - | 43 | - | 33
O=S(=O)(Nc1ccc2c(c1)OCO2)c1ccccc1 | - | . | - | - | - | -
COc1ccc(-c2ncc3ccccn23)cc1OC | - | - | ? | - | - | 24
c1ccc(-c2csc(N3CCSCC3)n2)cc1 | - | ? | - | 90 | - | 44
CCOc1ccccc1Oc1coc2cc(OC(=O)N(C)C)ccc2c1=O | - | - | - | 55 | - | 36
C=CCn1c(SCC(=O)c2ccc(O)c(O)c2)nnc1-c1ccc(C)cc1 | ? | - | ? | . | - | .
O=C(NNC(=O)C12CC3CC(CC(C3)C1)C2)c1cnccn1 | - | ? | ? | - | - | -
CCOc1ccc(NC(=O)CSc2nnc(CNC(=O)c3cccs3)o2)cc1 | - | ? | - | - | - | -
CCOC(=O)c1ccc(Oc2cn[nH]c2-c2ccc(OCC(=O)NN)cc2O)cc1 | - | ? | ? | - | - | -
Cc1cc([N+](=O)[O-])ccc1NC(=O)C(C)NC1CCCCC1 (configuration not stated) | - | ? | - | - | - | -
Cc1cc(F)ccc1NCc1ccc([N+](=O)[O-])cc1 | - | ? | - | 71.1 | ? | 29.8
Cc1cc(=O)oc(C)c1C(=O)Nc1cccc(F)c1 | - | - | - | - | - | -
CCN(CC)c1ccc2cc(-c3nnc(-c4ccccc4)o3)c(=O)oc2c1 | - | - | - | 70.3 | - | 35.4
CCOc1ccc(C(=O)N2CCC3(CC2)NCCc2[nH]cnc23)cc1OCC | - | - | - | - | - | -
Cc1ccc(NC(=O)c2cc(-c3ccccc3)nn2-c2ccccc2)cc1 | ? | 10.4µM | - | - | - | -
C/C(=N\NS(=O)(=O)c1ccc([N+](=O)[O-])cc1)c1cccs1 | - | ? | - | - | - | -
COCCNC(=O)CSc1nc2nn(-c3ccccc3)c(=O)c-2c2n1CCCCC2 | - | ? | - | - | - | -
Cc1noc(C)c1CSCC(=O)Oc1ccc(N(C)S(=O)(=O)c2ccc(Cl)cc2)cc1 | - | - | - | . | - | .
CC(C)NC(=O)C1(C)CCCN1C(=O)c1cc(C#N)cs1 (configuration not stated) | . | . | . | . | - | .
SMILES | HCV inhibitor | Pf growth 96h | Pf growth 48h | Shiga inhibitor | AMA1 RON2 block | CHX counter
Cc1sc2c(c1C)C(O)=C(C(=O)Nc1ccccc1)S(=O)(=O)N2C | - | ? | - | - | - | -
COCCn1cnc2c1c(=O)n(Cc1ccc(C#N)cc1)c(=O)n2Cc1ccccc1 | - | ? | ? | - | - | -
Cc1ccc(NC(=O)c2cc(-c3ccccc3)nn2-c2ccccc2)c(Br)c1 | ? | 11.7µM | ? | - | - | -
Cc1ccc(OCC(=O)Nc2cc(C(C)(C)C)on2)cc1C | - | - | 5.2µM | - | - | -
COc1ccc(/C=C/C(=O)c2ccc(C)c([N+](=O)[O-])c2)cc1O | - | - | - | 79 | - | 46
C=CCNC(=O)N1CCC(c2nc3ccccc3s2)CC1 | - | ? | - | - | - | -
CC[n+]1ccccc1/C=C1\Sc2ccc(C)cc2N1C | 6.31µM | - | 1.04µM | - | - | -
O=C(NNC(=S)NCc1ccc(Cl)cc1)c1cccnc1 | - | - | - | - | - | -
COc1ccccc1C(=O)N1CCCC(C)(C(=O)NS(=O)(=O)C2CC2)C1 (configuration not stated) | . | . | . | . | - | .
O=C(Nc1nnc(CC(=O)N2CCOCC2)s1)C1COc2ccccc2O1 (configuration not stated) | - | - | - | - | - | -
Cc1oc(-c2ccc(Cl)cc2)nc1CS(=O)CC(=O)NC1CCCCCC1 (configuration not stated) | ? | 9.3µM | - | - | - | -
COc1ccc(Cn2ccnc2SCC(=O)Nc2ccc(F)cc2F)cc1 | . | . | . | . | - | .
Cc1nn(C)cc1CN(C)C(=O)CCc1nnc(CCC2CCCCC2)o1 | - | - | - | - | - | 11
O=C(Nc1ccc(N2CCN(C(=O)c3ccc(Cl)cc3)CC2)cc1)c1ccc2c(c1)OCCO2 | 7.1µM | ? | . | - | - | -
CCOc1ccc(S(=O)(=O)N2CCN(C(=O)c3cc(C4CC4)nn3-c3ccccc3)CC2)cc1 | ? | ? | 4.65µM | . | - | .
Cc1ccc(NC(=O)CN2CCC(Cc3ccccc3)CC2)cc1S(=O)(=O)N(C)C | 11µM | ? | ? | - | ? | -
COC(=O)C1=C(C)N(CCc2c[nH]c3ccccc23)C(=O)/C1=C\N(C)C | - | - | - | - | - | -
C/C1=C2/[N-]C(C(CC(N)=O)[C@@]2(C)CCC(=O)NCC(C)OP(=O)([O-])O[C@H]2[C@@H](O)[C@@H](n3cnc4cc(C)c(C)cc43)O[C@@H]2CO)[C@]2(C)N=C(/C(C)=C3N=C(/C=C4N=C1C(CCC(N)=O)C\4(C)C)[C@@H](CCC(N)=O)[C@]\3(C)CC(N)=O)[C@@H](CCC(N)=O)[C@]2(C)CC(N)=O.CC(=O)O.[Co] (some centres not stated) | . | 0.67µM | 0.85µM | . | . | .
C=CCNc1oc(/C=C/c2ccccc2)nc1C#N | ? | - | - | 74.2 | - | 36.6
Cc1ccc2c(Cl)c(C(=O)Nc3cc(C)on3)sc2c1 | - | - | . | 77.7 | - | 31.4
OCCNc1ncnc2c1ncn2[C@H]1CN(Cc2ccco2)C[C@@H](CO)O1 | . | . | . | . | - | .
CC[C@H](C)[C@H](N)C(=O)N[C@H]1CCC(=O)NCC(C(=O)N[C@@H](Cc2ccc(O)cc2)C(=O)N[C@@H](CCCNC(=N)N)C(=O)N[C@@H](CC(C)C)C(=O)N[C@@H](CCCNC(=N)N)C(=O)N[C@@H](Cc2ccc(O)cc2)C(N)=O)NC(=O)[C@@H]2CCCN2C(=O)[C@@H](NC(=O)[C@@H](N)[C@@H](C)CC)CCC(=O)NCC(C(=O)N[C@@H](Cc2ccc(O)cc2)C(=O)N[C@@H](CCCNC(=N)N)C(=O)N[C@@H](CC(C)C)C(=O)N[C@@H](CCCNC(=N)N)C(=O)N[C@@H](Cc2ccc(O)cc2)C(N)=O)NC(=O)[C@@H]2CCCN2C1=O (some centres not stated) | . | . | . | - | . | -
CCOc1ccc(NC(=O)NNC(=O)COc2ccc3ccccc3c2)cc1 | - | 2.6µM | - | - | - | -
Cc1ccc2nccc(C(=O)N3CCCC(Nc4ccc(F)cc4)C3)c2c1 (configuration not stated) | - | ? | - | - | - | -
